# Test results: PubChem BioAssay (Tox21)
# Results filed as inconclusive are left out. Where a call stands in place of a potency, no number is given. Active and inactive are the calls of the source. Unless noted, calls follow the shape of the dose curve; as a rule, active = well fitted curve in the direction sought with a large enough effect in the repeat runs; inconclusive = weak or mixed curves; inactive = flat fitted curve, though single readings scatter.
# System: not listed separately
# Assay: qHTS assay to test for compound auto fluorescence at 460 nm (blue) in HepG2 cells (AID 720687)
# Conditions: autofluorescence 405/460 nm, 1 h; series mostly up to 91.3 µM
# Procedure, shortened: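 HepG2 cells in MEM with 10% FBS, attached overnight at 37 C, were exposed to compound or DMSO for 1 hr at 37 C, 5% CO2. Blue fluorescence was read at 405/460 nm, with triamterene as reference fluorophore.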
row,SMILES,outcome
1,NCc1cccc(CN)c1,inactive
2,CC[Si](OC(C)=O)(OC(C)=O)OC(C)=O,inactive
3,O=S(=O)(O)CCS,inactive
4,CCCCCCCCC,inactive
5,C=C1C2CCC(C2)C1(C)C (configuration not stated),inactive
6,OCCOCCOCCOCCO,inactive
7,C=C(C)C(=O)OCCC[Si](OC)(OC)OC,inactive
8,CS(=O)(=O)c1ccc([C@@H](O)[C@@H](CO)NC(=O)C(Cl)Cl)cc1,inactive
9,CC1=C(CC(=O)O)c2cc(F)ccc2/C1=C\c1ccc(S(C)=O)cc1 (configuration not stated),inactive
10,COC(=O)c1ccccc1O,inactive
11,O=C(O)c1cc(-c2ccccc2)nc2ccccc12,inactive
12,Cc1ccc(N)c(S(=O)(=O)O)c1,inactive
13,CCCCC/C=C\C/C=C\CCCCCCCC(=O)OC,inactive
14,C/C=C(C)/C=C/C=C(C)C,inactive
15,COC(=O)c1ccc(C(=O)OC)cc1,inactive
16,OC[C@@H](O)[C@@H](O)[C@H](O)[C@@H](O)CO,inactive
17,CC#C[C@]1(O)CC[C@H]2[C@@H]3CCC4=CC(=O)CCC4=C3[C@@H](c3ccc(N(C)C)cc3)C[C@@]21C,inactive
18,CCOC(=O)/C=C\C(=O)OCC,inactive
19,CC1Cc2ccccc2N1NC(=O)c1ccc(Cl)c(S(N)(=O)=O)c1 (configuration not stated),inactive
20,CCCCNC(N)=O,inactive
21,Cc1cc(Cc2ccc(N)c(C)c2)ccc1N,inactive
22,Clc1ccc(Cl)c(Cl)c1Cl,inactive
23,Cn1c([N+](=O)[O-])cnc1COC(N)=O,inactive
24,NC(=O)/N=N/C(N)=O,inactive
25,CCC(=O)O,inactive
26,CC(C)(CO)COC(=O)C(C)(C)CO,inactive

# Target: Glucocorticoid receptor (Homo sapiens) (UniProt P04150)
# Sequence (P04150 whole entry, looked up): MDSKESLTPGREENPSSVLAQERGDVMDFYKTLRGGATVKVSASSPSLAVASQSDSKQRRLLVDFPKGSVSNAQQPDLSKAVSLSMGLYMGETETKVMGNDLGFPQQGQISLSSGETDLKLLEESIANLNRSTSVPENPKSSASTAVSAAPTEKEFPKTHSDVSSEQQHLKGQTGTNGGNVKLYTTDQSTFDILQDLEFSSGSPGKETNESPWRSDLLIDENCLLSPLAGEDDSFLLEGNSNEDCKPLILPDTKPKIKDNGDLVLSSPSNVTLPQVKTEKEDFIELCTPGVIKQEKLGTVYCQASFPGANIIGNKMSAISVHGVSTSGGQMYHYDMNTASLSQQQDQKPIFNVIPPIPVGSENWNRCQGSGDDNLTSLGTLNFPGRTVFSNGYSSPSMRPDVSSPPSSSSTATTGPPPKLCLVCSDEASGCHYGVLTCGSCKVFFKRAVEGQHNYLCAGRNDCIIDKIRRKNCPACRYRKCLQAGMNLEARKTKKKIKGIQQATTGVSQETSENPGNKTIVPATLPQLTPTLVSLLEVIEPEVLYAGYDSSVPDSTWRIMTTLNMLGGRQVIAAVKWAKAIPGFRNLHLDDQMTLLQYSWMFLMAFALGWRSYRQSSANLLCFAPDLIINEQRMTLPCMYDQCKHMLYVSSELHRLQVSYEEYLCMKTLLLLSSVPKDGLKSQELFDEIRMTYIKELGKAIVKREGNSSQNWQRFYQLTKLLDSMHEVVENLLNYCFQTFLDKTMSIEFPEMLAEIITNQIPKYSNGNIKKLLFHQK
# Assay: qHTS assay to identify small molecule agonists of the glucocorticoid receptor (GR) signaling pathway (AID 720691; active = well fitted activation curve with a large enough effect in the signal ratio in the repeat runs, not every such curve was filed as active; the % refers to the signal ratio)
# Conditions: GR-bla HeLa, beta-lactamase reporter ratio, 18 h; activation: at 62.4 µM (top of the series) unless noted
# Procedure, shortened: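 GR-bla HeLa cells (beta-lactamase reporter under glucocorticoid response element) were plated 4 h at 37 C/5% CO2, given compounds in DMSO, and incubated 18 h at 37 C. LiveBLAzer B/G FRET substrate was added for 2 h at room temperature, then fluorescence intensity read.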
row,SMILES,Potency
1,Clc1cc(Cl)c(Cl)cc1Cl,inactive
2,NCc1cccc(CN)c1,inactive
3,O=S(=O)(O)CCS,inactive
4,C=C1C2CCC(C2)C1(C)C (configuration not stated),inactive
5,C=C(C#N)C(=O)OCC,inactive
6,CCCCCCCCCCCCN,inactive
7,CC1=C(CC(=O)O)c2cc(F)ccc2/C1=C\c1ccc(S(C)=O)cc1 (configuration not stated),inactive
8,O=C(O)c1cc(-c2ccccc2)nc2ccccc12,inactive
9,O=c1c(-c2ccc(O)cc2)coc2cc(O)ccc12,inactive
10,Cc1ccc(N)c(S(=O)(=O)O)c1,inactive
11,CCOC(=O)[C@H](CCc1ccccc1)N[C@@H](C)C(=O)N1Cc2ccccc2C[C@H]1C(=O)O,inactive
12,Nc1nc2ncc(CNc3ccc(C(=O)N[C@@H](CCC(=O)O)C(=O)O)cc3)nc2c(=O)[nH]1,inactive
13,Oc1c(Cl)cc(Cl)c(Cl)c1Cl,inactive
14,Cn1c([N+](=O)[O-])cnc1COC(N)=O,inactive
15,CCC(=O)O,inactive
16,CC(C)(CO)COC(=O)C(C)(C)CO,inactive
